Each structure is given as a SMILES string. ± gives the standard deviation.

The assay concerns OVCAR-3-derived ovarian cancer stem-like cells (spheroids). The assay is described as follows: cell growth relative to untreated control; higher = more growth (less inhibition). The settings on record: 2.29 µM; 96 h. Summed up: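 After trypsin dissociation, OVCAR-3 spheroid-derived stem-like cells were placed in ultra-low attachment 96-well plates at 50,000 cells/mL in stem cell medium and preincubated for 24 h. Treatment at 2.29 uM followed for 96 h at 37°C, 5% CO2, with 4 replicate wells per compound. A 4 h TOX8 resazurin fluorescence read (ex 560/em 590 nm) gave viability, from which percent growth relative to untreated wells was derived after blank subtraction and Grubbs outlier removal.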
Regarding `O=C1c2ccccc2C(=O)C1C(c1ccc([N+](=O)[O-])cc1)C1C(=O)c2ccccc2C1=O`, the cell growth amounted to 83.3 ± 24%.

`O=C(/C=C/c1c(O)ccc2ccccc12)c1cccc(O)c1` showed a cell growth of 94.3 ± 20%.

For the compound `O=C1C(c2cnc3ccccc3n2)=C(O)c2ccccc21`, the cell growth amounted to 197 ± 48%.

Turning to `O=C1/C(=C/c2cccs2)Oc2ccccc21`, the cell growth is 94 ± 12%.

Compound `CN(C)c1ccc(/C=C2\CCc3ccccc3C2=O)cc1Br` came in with a cell growth of 91.4 ± 12%.

Regarding `O=C1c2ccccc2C(=O)c2nc(-c3ccccc3)c(-c3ccccc3)nc21`, the cell growth is 137 ± 51%.

For `CSC1SC[C@H]2C(=O)N(C)[C@@H](C(C)C)C(=O)OC[C@@H](NC(=O)c3cnc4ccccc4n3)C(=O)N[C@@H](C)C(=O)N(C)[C@@H]1C(=O)N(C)[C@@H](C(C)C)C(=O)OC[C@@H](NC(=O)c1cnc3ccccc3n1)C(=O)N[C@@H](C)C(=O)N2C` (stereo not given in full), the cell growth was 19.7 ± 3.8%.

In the case of `Cc1[nH]c(=O)nc(N/N=C/c2ccc(Cl)cc2)c1C(=O)Nc1ccc(Cl)cc1`, the cell growth was 63.1 ± 11%.

On to `CC1OC(CC(=O)O)CC2=C1C(=O)c1c(O)cccc1C2=O` (stereo not given), for which the cell growth is 130 ± 42%.

Compound `COc1ccc(C=CC(=O)Oc2cc(O)cc(O)c2)cc1` registered a cell growth of 99.6 ± 16%.

`Nc1nncs1`: the cell growth was determined as 98.4 ± 22%.

As for `O=C1Oc2ccccc2C(=O)/C1=C1\C=C(c2ccccc2)SS1`, the cell growth came to 158 ± 71%.

The compound `CC1(c2cccc3ccccc23)OC(=O)c2ccccc21` (stereo not given) yielded a cell growth of 116 ± 29%.

Compound `CC(=O)[O][Hg].c1ccc2c(c1)ccc1ccccc12` showed a cell growth of 132 ± 32%.

`CCNC(=O)OCc1c(COC(=O)NCC)c(-c2ccc(Cl)c(Cl)c2)n2c1CCC2` had a cell growth of 74.1 ± 12%.

Compound `C=C(CN(C)C)C(=O)c1ccccc1Cl` had a cell growth of 84 ± 22%.

On to `O=C1c2cccc(NCCCNCCO)c2C(=O)c2cccc(NCCCNCCO)c21`, for which the cell growth came out at 57.9 ± 16%.

Compound `CN(C)CCNC(=O)c1cccc2[nH]c(-c3ccncc3)nc12` came in with a cell growth of 96.5 ± 22%.

As to `COc1cc(CC(=O)c2cc3c(cc2-c2ccccc2)OCO3)cc(OC)c1OC`, the cell growth was 83.1 ± 25%.

Compound `CC(CN1CC(=O)NC(=O)C1)N1CC(=O)NC(=O)C1` (stereo not given) came in with a cell growth of 221 ± 43%.

`O=C(CC1(O)C(=O)Nc2c(Cl)cc(Cl)cc21)c1cccc2ccccc12` (stereo not given): the cell growth stood at 90.9 ± 16%.

`C[C@H](CN1CC(=O)NC(=O)C1)N1CC(=O)NC(=O)C1`: the cell growth stood at 131 ± 20%.

`O=C(c1ccccc1)C(c1ccccc1)C1(O)C(=O)Nc2c(Cl)cc(Cl)cc21` (stereo not given) returned a cell growth of 114 ± 29%.

The compound `CC1=C(C(=O)NCc2ccccc2)C(c2ccccc2O)C(C(=O)NCc2ccccc2)=C(C)N1` displayed a cell growth of 76.9 ± 12%.

In turn, `N#CC(C#N)=Cc1cccc(Oc2ccccc2)c1` yielded a cell growth of 74.1 ± 8%.

`Cc1ccc(S(=O)(=O)N2CCSCCSCCSCCSCC2)cc1` gave a cell growth of 92.2 ± 26%.

`O=C1c2ccccc2-c2c1c1ccccc1c(=O)n2Cc1ccccc1` gave a cell growth of 86.2 ± 51%.

`O=[N+]([O-])c1cc(C(F)(F)F)cc([N+](=O)[O-])c1CCl` yielded a cell growth of 38.4 ± 11%.

`CCOc1cccc(/C=N/N=C2\C(=O)Nc3c(Cl)cc(Cl)cc32)c1O` returned a cell growth of 85.4 ± 13%.

Regarding `CC(=O)c1ccc(Oc2ccc(/C(C)=N/N=C(N)N)cc2)cc1`, the cell growth amounted to 32.4 ± 7.5%.

On to `CS(=O)(=O)OCCCCOS(C)(=O)=O`, for which the cell growth amounted to 121 ± 16%.

Turning to `Cc1ccccc1NC(=O)C(=O)C(c1cnc2ccc([N+](=O)[O-])cc2n1)[N+](=O)[O-]` (stereo not given), the cell growth came to 112 ± 25%.

For the compound `Nc1nc(SCc2ccccc2Cl)c2ncn(C3OC(CO)C(O)C3O)c2n1` (stereo not given), the cell growth is 177 ± 61%.

Turning to `CC1=CC(=O)c2ccccc2C1=O`, the cell growth was 89.6 ± 9.4%.

For the compound `CON(C)C(=O)C1CCCO1` (stereo not given), the cell growth came to 79.4 ± 11%.

`COC(=O)c1ccccc1NC(=O)C(=O)CC(=O)c1ccccc1NC1=CC(=O)C(=O)c2ccccc21` showed a cell growth of 65.5 ± 12%.

`CC(C)(C)OC(=O)NC(Cc1ccccc1)C(=O)OCN1C(=O)C2C3C=CC(C2C1=O)C1C2C(=O)N(COC(=O)C(Cc4ccccc4)NC(=O)OC(C)(C)C)C(=O)C2C31` (stereo not given): the cell growth is 109 ± 26%.

Turning to `Cc1[nH]c(=O)[nH]c(=O)c1/C=C/C(=O)NC(CO)CC(C)C` (stereo not given), the cell growth was determined as 94.2 ± 22%.

On to `O=C(CC1(O)C(=O)Nc2c(Cl)ccc(Cl)c21)c1ccc(Cl)cc1Cl` (stereo not given), for which the cell growth is 123 ± 11%.

On to `CC[C@@]1(O)C[C@H](O[C@H]2C[C@H](N(C)C)[C@H](O[C@H]3C[C@H](O)[C@H](O[C@H]4CCC(=O)[C@H](C)O4)[C@H](C)O3)[C@H](C)O2)c2c(cc3c(c2O)C(=O)c2c(O)cccc2C3=O)[C@@H]1C(=O)OC`, for which the cell growth came out at 48.2 ± 42%.

The values above are taken from the supplement of paper PMC3484114.
